Sampled rows, rich in hits. Any-hit rate of the full collection: about 1.5%.
MCL1 BIM primary: inhibitors of MCL1 binding to BIM-BH3, primary screen, biochemical, fluorescence polarization; Induced myeloid leukemia cell differentiation protein Mcl-1 (Homo sapiens), Q07820; GST-MCL1 / FITC-Bim-BH3 fluorescence polarization; inhibition, % at 10.9 µM; actives 0.68% (n = 320,000);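 active = inhibition above the mean inhibition of all tested compounds plus 3 SD, set per campaign, cut at about 40% in these data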;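 also: 0% = DMSO wells and 100% = unlabeled Bim-BH3 peptide control; higher means more loss of mP so more displacement of Bim peptide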
BCLXL inh: inhibitors of human Bcl-xL, primary screen, biochemical, fluorescence polarization, HTS; actives 0.7% (n = 320,000); GST-Bcl-xL / FITC-Bim BH3 peptide fluorescence polarization; AID 2129, 2009; inhibition, % at 10.9 µM;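 active = inhibition above the mean of all tested compounds plus 3 SD, cutoff set per campaign, cut at about 30% in these data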;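 also: 0% = DMSO wells and 100% = unlabeled Bim-BH3 peptide competitor; inhibitors lower millipolarization by displacing the labeled peptide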
Target sequence (Q07817 whole entry, looked up): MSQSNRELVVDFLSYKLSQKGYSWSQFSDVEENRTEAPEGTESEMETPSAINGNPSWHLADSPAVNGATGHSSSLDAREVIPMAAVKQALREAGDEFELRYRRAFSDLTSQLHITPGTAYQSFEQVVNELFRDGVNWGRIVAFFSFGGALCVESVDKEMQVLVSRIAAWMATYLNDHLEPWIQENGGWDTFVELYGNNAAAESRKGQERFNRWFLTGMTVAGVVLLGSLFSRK
MEX-5 binding: MEX-5 zinc finger RNA-binding disruptors – biochemical, C. elegans, fluorescence polarization, MLPCN library, primary screen; Zinc finger protein mex-5 (Caenorhabditis elegans), Q9XUB2; MEX-5/FITC-TCR2 RNA binding; stronger effect = lower value; activity score (negative = inhibition of binding), % at 10 µM; actives 0.38% (n = 300,000);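 active = inhibition past about -25% in most replicates, and total fluorescence under double the plate's negative control median, limit read from the data; inconclusive = replicates evenly split on the limit, or fluorescence at least double controls; inactive = too little inhibition in most replicates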;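 also: 0% = DMSO and -100% = 5 µM competing unlabeled TCR2 RNA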
EBV gp42 block: Epstein-Barr virus gp42 inhibitors, primary screen, biochemical, uHTS, fluorescence polarization | AID 1085, 2008 | actives 0.42% (n = 220,000) | Fluorescence polarization binding assay, mP read-out | Glycoprotein 42 (Epstein-Barr virus (strain AG876)), Q1HVG2 | inhibition, % (tested at 21.74 µM); in the data active = inhibition above about 50%
Target sequence (Q1HVG2 whole entry, looked up): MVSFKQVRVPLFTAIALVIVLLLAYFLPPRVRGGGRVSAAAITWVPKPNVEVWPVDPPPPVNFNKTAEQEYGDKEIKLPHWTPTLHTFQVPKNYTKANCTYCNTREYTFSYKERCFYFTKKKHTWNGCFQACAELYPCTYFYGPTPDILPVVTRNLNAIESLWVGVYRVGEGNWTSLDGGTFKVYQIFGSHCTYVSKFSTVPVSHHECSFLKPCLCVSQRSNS
GLD-1 TGE inh: GLD-1/TGE RNA complex disruptors, primary screen, biochemical, fluorescence polarization; Female germline-specific tumor suppressor gld-1 (Caenorhabditis elegans), Q17339; purified GLD-1 + fluorescein TGE RNA; inhibition, % at 5.96 µM; actives 0.44% (n = 320,000); AID 2280, 2010;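 active = percent inhibition above a per-plate cutoff, the plate mean of test compounds plus 3 SD, cut at about 30% in these data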;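 also: 0% = DMSO wells with GLD-1 and probe and 100% = wells lacking GLD-1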
E coli Lon inh: inhibitors of E. coli Lon protease, primary screen, biochemical, fluorescence polarization; P0A9M0; purified E. coli Lon protease; inhibition, % at 7.94 µM; actives 0.42% (n = 360,000); AID 602123, 2011; in the data active = inhibition above about 13%, passing the limit was not always enough;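 also: 0% = enzyme with probe and DMSO and 100% = no enzyme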
GLD-1 TGE cf: GLD-1/TGE RNA binding inhibitors, retest, confirmation, biochemical, fluorescence polarization, triplicate | actives 10% (n = 550) | GLD-1/FL-TGE RNA fluorescence polarization | inhibition, % at 5.96 µM | shares compounds with GLD-1 TGE inh | AID 2459, 2010;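 active = average inhibition across triplicates above the hit cutoff set in the primary screen, cut at about 32% in these data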;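 also: 0% = GLD-1 with RNA probe and DMSO and 100% = wells lacking GLD-1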
eLon confirm: E. coli Lon protease inhibitor retest, confirmation, biochemical, fluorescence polarization. inhibition, % at 7.94 µM. shares compounds with E coli Lon inh. purified E. coli Lon. AID 602230, 2012. actives 31% (n = 1,400); in the data active = inhibition above about 16%;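 also: 0% = enzyme with probe and DMSO and 100% = no enzyme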
* marks the source's active call; other numbers are inactive results; i = inactive; ? = inconclusive; . = no result shown; + = active, no number.

SMILES	MCL1 BIM primary	BCLXL inh	MEX-5 binding	EBV gp42 block	GLD-1 TGE inh	E coli Lon inh	eLon confirm	others
CNc1c2cccc(C)c2nc2c(C(=O)NCCN(C)C)cccc12	.	.	.	.	.	178*	195*
CCCCn1c(N)c(N(CCC(C)C)C(=O)C2=COCCO2)c(=O)[nH]c1=O	20	16	-11	.	12	36*	5
COc1ccc(NC(=O)NNc2cc(N3CCOCC3)nc(N3CCOCC3)n2)cc1	-5	-3	-2	-15	-3	34*	15
CCC(C)(C)NC(=O)C(c1cccc(OC)c1OC)N(C(=O)CCC(=O)Nc1cc(C)on1)C(C)C (stereo unspecified)	6	2	2	.	-2	21*	5
CC1CCN(c2oc(Cc3cccc4ccccc34)nc2C#N)CC1	-3	2	0	-9	-4	-3	.
Cc1c(C(=O)NCc2ccccc2C(F)(F)F)sc(=O)n1Cc1ccc2c(c1)OCO2	.	.	.	.	.	0	.
O=C(Nc1ccc(Oc2ccc(NC(=O)Nc3ccccc3Cl)cc2)cc1)Nc1ccccc1Cl	-7	-6	2	-14	2	5	.
Cc1c(NC(=S)NNC(=O)CCC(=O)O)c(=O)n(-c2ccccc2)n1C	6	8	-2	-17	-5	-15	.
CCOC(=O)C(C)Sc1nnc(Cc2cc(=O)[nH]c(=O)[nH]2)n1-c1ccc(OCC)cc1 (stereo unspecified)	-6	0	.	-11	5	-3	.
CCOCCn1cnc2sc(C(=O)NCC(=O)OCC)c(C)c2c1=O	8	7	2	-12	-1	15*	-4
CC(C)COC(=O)N1CCCCC1c1cc(C(=O)NCc2cccnc2)no1 (stereo unspecified)	.	.	.	.	.	2	.
COc1ccc(-c2cc(=O)c3ccc(O)cc3o2)cc1OC	.	.	.	.	.	-2	.
CSCC[C@H](NC(=O)Nc1cccc(Br)c1)C(=O)O	3	5	-1	-15	-6	12	.
COCCN(C(=O)C1=COCCO1)c1c(N)n(Cc2ccccc2)c(=O)[nH]c1=O	5	9	-5	.	8	28*	7
CC(=O)Nc1ccc(S(=O)(=O)NCc2ccc3c(c2)cc(C)n3C)cc1	32	34*	0	12	44*	49*	22*	GLD-1 TGE cf=17
COc1cc(NS(=O)(=O)c2ccc(NC(=O)c3cccnc3)cc2)ncn1	8	9	2	.	2	2	.
COc1cc(C(=O)N2Cc3cc4ccccc4nc3C2C)cc(OC)c1OC (stereo unspecified)	.	.	.	.	.	-10	.
Cc1ccc(OCC(=O)c2ccc(Cl)s2)c([N+](=O)[O-])n1	18	18	1	-6	31*	1	.	GLD-1 TGE cf=-5
CCCCOC(=O)/C=C/c1ccc(OC(=O)OC)c(OC(=O)OC)c1	4	2	-2	-13	1	28*	-30
O=c1[nH]c(Nc2ccccn2)cc2ccccc12	8	12	-9	.	8	-10	.
CCN(Cc1nc(-c2ccc(OC)c(OC)c2)no1)C(=O)c1ccoc1C	-5	-3	0	.	4	4	.
CC(NCCC(Cc1ccccc1)c1ccco1)c1ccccc1 (stereo unspecified)	6	8	0	-13	5	18*	12
CCc1cccc(C)c1NC(=O)C1=C(C(=O)O)CCCC1	32	29	-1	1	39*	19*	32*	GLD-1 TGE cf=7
CC(C)c1cc(C(=O)N/N=C/c2c[nH]c3ccccc23)n[nH]1	6	6	-1	-3	-1	25*	-8
CCCCC1=CC2=C(c3ccco3)C(=O)C(C)(OC(=O)c3ccc(OC)cc3)C(=O)C2=CN1Cc1ccco1 (stereo unspecified)	31	25	-8	24	22	20	.
SMILES	MCL1 BIM primary	BCLXL inh	MEX-5 binding	EBV gp42 block	GLD-1 TGE inh	E coli Lon inh	eLon confirm	others
Cc1cc2ncn(/N=C/c3ccc([N+](=O)[O-])s3)c2cc1C	-42	-18	-1	-38	-1	-10	.
O=C(Nc1ccc(S(=O)(=O)Nc2nccs2)cc1)c1ccccc1OC(F)F	-5	0	.	.	-1	3	.
O=C(Nc1ccc(Cl)cc1)Nc1ccc(N2CCC(C(F)(F)F)CC2)nc1	32	31*	-9	36	38*	47*	8	GLD-1 TGE cf=23
C/C(=C\C(=O)c1cccnc1)Nc1ccc(O)cc1	8	7	-2	5	31*	22*	8	GLD-1 TGE cf=-1
O=C(CCN1C(=O)/C(=C/c2ccco2)SC1=S)Nc1ccc(O)cc1C(=O)O	.	.	-6	.	.	-13	.
CCN1C/C(=C/c2cccs2)c2nc3ccccc3c(C(=O)O)c2C1	35	32*	-27*	28	35*	11	.	GLD-1 TGE cf=34*
N#CC1=C(N)C2=CCCC[C@H]2[C@H](c2ccccc2)C1(C#N)C#N	42*	35*	-17	28	40*	4	.	GLD-1 TGE cf=-3
O=[N+]([O-])c1ccc(-[n+]2ccc3ccccc3c2)c([N+](=O)[O-])c1	2	7	3	.	-3	2	.
CSc1cccc(CN(C)C(=O)C2CCC(=O)N(CCCN3CCCC3=O)C2)c1 (stereo unspecified)	1	0	.	.	-7	7	.
CCOc1cc(OCC)cc(C(=O)N2CCC[C@H]2C(=O)N2CCC[C@H]2C(=O)NCc2cccc(OC)c2)c1	.	.	.	.	.	-4	.
Fc1ccccc1CNc1nc(NCC2CC2)nc2ccsc12	.	.	.	.	.	12*	-6
Cc1ccc(CN(C)C(=O)C2CCC(=O)N(CC3CCCCC3)C2)o1 (stereo unspecified)	-1	0	-1	.	-2	-13	.
O=c1oc(/C=C/c2ccccc2)nc2sc3c(c12)CCC3	0	7	-11	-91	10	-8	.
CN(/N=C/c1ccc(N(C)C)cc1)C1=NS(=O)(=O)c2ccccc21	4	14	42	.	6	47*	i
O=C(Cc1ccc(-c2ccccc2)cc1)Nc1ncccc1O	29	25	0	.	31*	-10	.	GLD-1 TGE cf=0
C=CCOn1c(=O)c(-c2cc3ccccc3o2)[n+]([O-])c2ccccc21	39	45*	-27*	-12	7	17*	-213
COc1ccc(CCC(=O)N2CCCC(Nc3ccccc3)C2)cc1OC (stereo unspecified)	10	9	-3	.	1	9	.
